# PubChem BioAssay (EPA / NIEHS)
# Records with an inconclusive call do not appear. Calls of active or inactive are those of the source. How the source made its calls: active means hit-call score of the fitted dose curve at least 0.9, where 1 is the maximum; inconclusive means response in the unintended direction; inactive means score below 0.9.
# Target: human Adenosine A2a Receptor (AdoRA2a), ADORA2A (gene 135) (UniProt P29274)
# Assay: NVS_GPCR_hAdoRA2a: NovaScreen (NVS) G Protein-Coupled Receptor Assay for human Adenosine A2a Receptor (AdoRA2a) (AID 2283256)
# Experimental: NVS_GPCR_hAdoRA2a is a biochemical, single-readout assay that uses extracted gene-proteins from HEK293 in a cell-free assay. Measurements were taken 1.5 hours after chemical dosing in a 96-well plate.NVS_GPCR_hAdoRA2a is one of one assay component(s) measured or calculated from the NVS_GPCR_hAdoRA2a assay. It is designed to make measurements of radioligand binding, a form of binding reporter, as detected with scintillation counting signals by Filter-based radiodetection technology.Data from the assay component NVS_GPCR_hAdoRA2a was analyzed into 1 assay endpoint. This assay endpoint, NVS_GPCR_hAdoRA2a, was analyzed in the positive analysis fitting direction relative to DMSO as the negative control and baseline of activity. Using a type of binding reporter, loss-of-signal activity can be used to understand changes in the binding as they relate to the gene ADORA2A. Furthermore, this assay endpoint can be referred to as a primary readout, because the performed assay has only produced 1 assay endpoint. To generalize the intended target to other relatable targets, this assay endpoint is annotated to the gpcr intended target family, where the subfamily is rhodopsin-like receptor.
# Binding assays used specific radioligands (tritiated, iodinated) with non-radioactive competitive displacement ligands in agonist or antagonist protocols (as indicated) and various reference compounds and inhibitors to titrate specific binding to receptors and transporters. Most enzyme assays (CYPs, kinases, phosphatases, proteases, HDACs) used recombinant protein and specific substrates (fluorescence mostly, some colorimetric and radioactive) and inhibitors, followed by a biochemical separation of substrate and product. All assays for the biochemical HTS were initially run in duplicate at a single concentration (10 uM for CYP450 assays and 25 uM for all others). […] Each assay was run with positive and negative controls, and concurrent controls on every plate. The follow-up (secondary) screen tested active chemical-pairs in concentration series, as well as a few additional assays not tested in the primary screen, some selected negative inactives, and several cases re-run in the concentration series for confirmatory purposes.
# Chain of human Adenosine A2a Receptor (AdoRA2a), ADORA2A (gene 135) (P29274 whole entry, looked up): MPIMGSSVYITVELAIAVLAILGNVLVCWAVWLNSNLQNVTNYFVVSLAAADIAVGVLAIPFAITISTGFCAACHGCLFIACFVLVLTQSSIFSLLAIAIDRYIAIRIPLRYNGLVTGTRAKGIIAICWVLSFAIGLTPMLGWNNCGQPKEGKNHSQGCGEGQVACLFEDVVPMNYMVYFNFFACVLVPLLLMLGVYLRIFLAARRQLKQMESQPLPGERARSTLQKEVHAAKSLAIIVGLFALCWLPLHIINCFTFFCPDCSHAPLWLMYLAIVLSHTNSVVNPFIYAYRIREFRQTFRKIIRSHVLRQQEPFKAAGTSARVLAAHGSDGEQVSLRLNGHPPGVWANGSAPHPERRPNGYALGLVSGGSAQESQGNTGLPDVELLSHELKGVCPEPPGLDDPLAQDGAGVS
Structure (SMILES),AC50,outcome
CCCOC(=O)c1ccc(C(=O)OCCC)nc1,15.2 µM (active),–
c1ccc2[nH]c(-c3cscn3)nc2c1,4.91 µM (active),–
CC(C)CCCCCCc1ccc(O)cc1,–,inactive
COC(=O)c1cccc(C)c1S(=O)(=O)NC(=O)Nc1nc(OCC(F)(F)F)nc(N(C)C)n1,6.04 µM (active),–
O=C(c1ccc(O)cc1O)c1ccc(O)cc1O,–,inactive
CCNc1nc(N)nc(Cl)n1,9.05 µM (active),–
